Each structure is given as a SMILES string. “And” between values parts separate entries of the source, which are not always exact repeats. Equal entries are not always repeated. Compounds without any hit were thinned out: in the full panel of roughly 83,000, 20% have a hit.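 Testing used 96-well plates and a 48-hour single-concentration exposure. Example: -40 means 40% of the starting cells died.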 A number with no mark means an inactive call. The source made the active and inactive calls. Rule for the calls: active = growth percent below 10; inactive = the rest.

The test deals with MDA-MB-468 breast. Kind of test: NCI-60 one-dose screen, 48 h (100 = growth as untreated, 0 = no growth, -100 = all killed). As to conditions: 10 µM unless noted.
As for `O=C(Nc1cccc(-c2nc(-c3ccc(NC(=O)c4cccs4)cc3Cl)no2)c1)Nc1ccc(NC(=O)C2CC2)c(C(F)(F)F)c1`, the growth is -84.6% (active). In the case of `Cc1ccc(CSC(=N)N)cc1C`, the growth is 104%.

On to `CC(C)N1CN2C(=S)NC3C2N(C1)C(=S)N3C` (stereo not given), for which the growth was 101%. For the molecule `C=C1C(=O)O[C@H]2[C@H]1CC/C(COC(=O)Nc1nc3ccccc3[nH]1)=C\CC[C@@]1(C)O[C@@H]21`, the growth is 36.9%.

For `Cc1cc(=NO)cc(C)n1O`, the growth is 98.1%.

Turning to `CN1CCN(Cc2ccc(NC(=O)c3cncc(C#Cc4cnc5ccc(OCC(F)F)nn45)c3)cc2C(F)(F)F)CC1`, the growth was -65.5% (active). For the molecule `O=C(/C=C/c1ccco1)c1ccccc1O`, the growth was 60.7%. The figure for `COc1ccc(-c2nnc3n(C)c(=O)c4ccccc4n23)cc1O` is -2.48% (active); for `CCCCCCCCCCCCCCCCCCNC(=O)[C@H]1CSC(c2ccc(OC)cc2O)N1` (stereo not given in full) it is 115%. To `CCOC(=O)c1c(NC(=O)c2ccc(C(F)(F)F)cc2)sc2c(CN3CCN(C)CC3)c(O)ccc12` belongs -80.6% (active); to `COc1ccc(-c2cn(Cc3ccc4c(Br)cc(Br)c(O)c4n3)nn2)cc1`, 72.2%. The figure for `Nc1ncc([N+](=O)[O-])cn1` is 96.2%; for `O=C(Nc1ccc(-n2cc(-c3ccncc3)c(-c3ccc(O)c(Cl)c3)n2)cc1)c1ccc(Cl)c(C(F)(F)F)c1` it is 27.5%; for `Cc1ccc(N2CCN(C(C)C(N)=O)CC2)cc1` (stereo not given) it is 109%. As for `C=CCn1c(SCC(=O)Nc2ccc(C(=O)/C=C/c3cc(OC)c(OC)c(OC)c3)cc2)nnc1-c1ccc(Cl)cc1`, the growth is 2.35% (active). The figure for `O=C(/C=C/C12c3ccccc3C(c3ccccc31)C1C(=O)NC(=O)C12)c1ccc(Cl)cc1` (stereo not given) is -19.5% (active). On to `Cc1ccc(C(=O)NN)cc1`, for which the growth is 106%.

With `Nc1nc(N)c2c(n1)NC(c1sc(Cl)nc1Cl)CC(c1ccc3c(c1)OCO3)=N2` (stereo not given), the growth was -13.3% (active). To `O=C1c2ccccc2NC(n2sc3ccccc3c2=O)N1c1ccccc1` (stereo not given) belongs 106%; to `Clc1ccc(C2CC(c3cccc(Nc4ccncc4)c3)=NN2c2ccc(Cl)cc2)cc1` (stereo not given), -35.3% (active). As for `O=C(Cc1cccc(OC(F)(F)F)c1)Nc1ccc(CCCCc2nnc(NC(=O)Cc3ccccn3)s2)nn1`, the growth is 52.3%. To `COc1cc(C2CC(c3ccc(Nc4ccnc5cc(Cl)ccc45)cc3)=NN2c2ccc(Cl)cc2)cc(OC)c1OC` (stereo not given) belongs 41.9%. The figure for `ClC(Cl)c1nc(-c2ccco2)n2nc(-c3ccccc3)cc2n1` is -54.2% (active); for `Nc1c(C(=O)Nc2cccc3ccccc23)sc2nc3c(cc12)C(=O)CCC3` it is 50%. With `COc1ccc(/C=C2\Oc3cc(OCCN4CCC(Cc5ccccc5)CC4)ccc3C2=O)cc1OC`, the growth is 31%. To `Nc1nc(N)c2nc(CNc3ccc(C(=O)CC(CCC(=O)O)C(=O)O)cc3)cnc2n1` (stereo not given) belongs 65.4%; to `COc1cc2ncnc3c2cc1OCCCCCN(C)Cc1ccc(Br)cc1N3`, -26.6% (active).

In the case of `COc1cc2c(cc1OC)C(=O)C(CC1CCN(C(=O)Nc3ccc(C)cc3)CC1)C2` (stereo not given), the growth is 93.1%. As to `NC(N)=NC(N)=NCCCc1ccco1`, the growth was 107%.

Consider `CCN(CC)CCOc1ccc(-c2c(-c3ccccc3)c(=O)oc3ccccc23)cc1`, for which the growth was 72.9%. The figure for `O=[N+]([O-])c1c(O)c(Cl)cc(Cl)c1Cl` is 91.2%; for `N#Cc1nc(-c2cccc(Br)c2)cc(-c2ccc(Nc3nc(N4CCCCC4)nc(N4CCCCC4)n3)cc2)c1N` it is -26.3% (active); for `FC(F)(F)c1ccc(-c2cnc(Br)nc2NC2CCCCCC2)cc1` it is 12.6%.

For `O=C(Nc1cccc(-n2cc(-c3ccncc3)c(-c3ccc(Cl)c(O)c3)n2)c1)Nc1ccc(Cl)c(Cl)c1`, the growth was 2.25% (active). To `COc1ccccc1CNCCCN1C(=O)c2ccc3c4c(ccc(c24)C1=O)C(=O)N(CCCNCCCCNCCCN)C3=O` belongs -84.5% (active); to `COc1ccc(N2CCN(Cc3cc(C(=O)/C=C/c4c[nH]c5ccccc45)ccc3O)CC2)cc1`, 99.5%; to `COc1ccccc1/C=C/C(=O)/C=C/c1ccccc1OC`, -61.8% (active) and -11.8% (active). To `CCOC(=O)C(=O)CC(=O)c1ccccc1` belongs 96.9%; to `COc1ccc(C[n+]2c3ccccc3n3c4ccc(N)cc4ccc32)c(OC)c1OC`, -22.5% (active).

Take `O=C(CBr)CN1C(=O)c2ccccc2C1=O`: the growth is 103%.

The values are drawn from PubChem BioAssay (NCI).
